In PubChem BioAssay (NCI):
This is part of a sample that, as a whole, favours compounds with a hit. Of some 83,000 tested, about 20% had one in any assay.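 The test compound was applied at a single concentration to cells in 96-well plates for 48 hours, and percent growth was recorded.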 The source made the active and inactive calls.

What follows are compounds tested on SR leukemia (assay: NCI-60 one-dose screen, 48 h (100 = growth as untreated, 0 = no growth, -100 = all killed)). Conditions: 10 µM unless noted.
Description: Growth inhibition of the SR human tumor cell line is measured as a screen for anti-cancer activity. Cells are grown in 96 well plates and exposed to the test compound for 48 hours. Compounds are tested at a single concentration, which is 10^-5 M for most compounds. The reported endpoint is percent growth (GI% or GIPRCNT), where numbers from 0 - 100% represent growth inhibition, and numbers from -100% - 0 represent cell death. For example, a value of 40 represents 60% growth inhibition. A value of 0 means no net growth occurred over the course of the experiment. A value of -40 indicates 40% of cells at the beginning of the experiment died by the end of the experiment. A value of -100 means all cells are dead at the end of the experiment.
NCI-60 Human Tumor Cell Lines Screen was performed using the standard one-dose NCI protocol, which is described in more detail at https://dtp.cancer.gov/discovery_development/nci-60/default.htm.
Compounds with GIPRCNT values below 10 were considered active. Activity score was based on GIPRCNT using the following formula: […]
Score is 0 for GIPRCNT values of 100 or above, 50 for GIPRCNT values of 0, and 100 for GIPRCNT values of -100.

Row | Structure (SMILES) | growth
1 | Cc1ccc(-c2nn(-c3ccccc3)cc2/C=C/C(=O)c2ccc(NC(=O)CCCCCCC(=O)NO)cc2)cc1 | 85.4% (inactive)
2 | CNC(=O)c1cc(Oc2ccc3nc(NC(=O)c4cccc(OC(F)(F)F)c4)sc3c2)ccn1 | 58.3% (inactive)
3 | CCO/C=N/C1=C(C#N)C(c2ccc(OC)cc2)c2sc3c(C)cccc3c2O1 (stereo not given) | 17.9% (inactive)
4 | C#C[C@]1(O)CC[C@H]2[C@@H]3CC=C4c5sc(-c6ccc7c(c6)OCO7)nc5CC[C@]4(C)[C@H]3CC[C@@]21C | 16.9% (inactive)
5 | COc1ccc2c(c1)c(CC(=O)[Se]CCC#N)c(C)n2C(=O)c1ccc(Cl)cc1 | 4.36% (active)
6 | COc1ccc(NC(=O)CSc2nnc(-c3ccc4nc(-c5ccc(OC)c(OC)c5)[nH]c4c3)o2)cc1OC | 104% (inactive)
7 | CCOC(=O)c1c(N)c(C#N)cn1-c1cc(OC)c(OC)c(OC)c1 | 105% (inactive)
8 | NS(=O)(=O)c1ccc(Nc2nc(N/N=C/c3ccc(Cl)cc3)nc(Nc3ccccc3)n2)cc1 | 19% (inactive)
9 | Oc1[nH]c2ccccc2c1Nn1c(N=N/C=c2/ccc3c(c2)C=NN=3)n[nH]c1=S | 84.5% (inactive)
10 | NC(N)=Nc1ccc(Oc2cccc(Nc3ccc(Br)c(C(F)(F)F)c3)c2)cc1 | -43.5% (active)
11 | CC(=O)N1N=C(c2cccc(-n3cccc3)c2)CC1c1cccc(F)c1 (stereo not given) | 96.2% (inactive)
12 | O=S(=O)(Nc1cccc2ccccc12)c1ccc(-c2cnc(C3CC3)o2)cc1 | 21.2% (inactive)
13 | Cc1ccc(-c2cc3nc(C(Cl)Cl)nc(-c4ccco4)n3n2)cc1 | 82.4% (inactive)
14 | COc1cc(-c2nc(SC(C)C)n(C(C)C)c(=O)c2C#N)ccc1OCc1ccccc1 | 39.9% (inactive)
15 | COc1ccccc1C(=O)Nc1cccc2c1C(=O)C(=O)C=C2 | 58.2% (inactive)
16 | COc1ccc([C@H]2c3[nH]c4ccccc4c3C[C@H]3C(=O)N(C4CCN(Cc5c(Cl)cccc5Cl)CC4)CC(=O)N23)c(OC)c1 | 85% (inactive)
17 | COc1cc(OC)cc(C(=O)Nc2cccc(C#Cc3cccc4[nH]nc(N)c34)c2)c1 | 16.6% (inactive)
18 | Cc1nn(-c2ccccc2)c2ncnc(N/N=C/c3ccccc3O)c12 | 11.5% (inactive)
19 | C#CCOC(=O)[C@@H]1CCCN1CC#C | 95.5% (inactive)
20 | Nc1nc(N)c2c(n1)NC(c1ccc(C(F)(F)F)cc1)CC(c1ccc(Nc3nc(NCCO)nc(N4CCOCC4)n3)cc1)=N2 (stereo not given) | 5.13% (active)

Row | Structure (SMILES) | growth
21 | NC(N)=Nc1ccc(Oc2cccc(Nc3ccc(Br)c(C(F)(F)F)c3)c2)cn1 | -50.7% (active)
22 | O=C(Cn1cc(-c2ccccc2)nn1)Nc1nc(-c2ccc(Cl)cc2)cs1 | 98.6% (inactive)
23 | Cc1nn(-c2ccccc2)c2ncnc(N/N=C/c3cccc(O)c3)c12 | 30.8% (inactive)
24 | COc1ccc(/C=C/C(=O)c2cc(S(N)(=O)=O)c(OC)cc2OC)cc1 | 23.4% (inactive)
25 | C[C@@H]1C[C@H]2C(=O)O[C@@H](C)C(NC(=O)[C@H](Cc3cc(F)cc(F)c3)NC(=O)Nc3ccc(Cl)cc3F)C(=O)N3CCC[C@H]3C(=O)N3CCCC[C@H]3C(=O)N[C@@H](CO)C(=O)N2C1 (stereo not given in full) | 31.2% (inactive)
26 | Cc1c(F)cc(C(N)=O)cc1NCC(=O)Nc1ccc([N+](=O)[O-])cc1 | 107% (inactive)
27 | O=C(CN1CCN(c2cc(=O)n(-c3ccccc3)c3ccccc23)CC1)Nc1ccc(F)cc1 | 76.4% (inactive)
28 | CCCC(=O)NC(c1cccnc1)c1cc(C(C)(C)C)c2cccnc2c1O (stereo not given) | 11.5% (inactive)
29 | CC(c1ccccc1)N1CSc2nc3ncncc3n2C1 (stereo not given) | 88.2% (inactive)
30 | CCOC(=O)C(=O)CC(=O)N1C(=S)NC(=O)C1CC(C)C (stereo not given) | 112% (inactive)
31 | Cc1ccc2c(c1)Oc1nc(N)c(C#N)c(N)c1C2Sc1ccc(F)cc1 (stereo not given) | -15.6% (active)
32 | Nc1nc(-c2cccc([N+](=O)[O-])c2)c(N=Nc2ccccc2)s1 | 56.1% (inactive)
33 | COc1ccc(/C=C(\C#N)C(=O)N2c3ccccc3Sc3ccc(SC)cc32)cc1F | 121% (inactive)
34 | COc1ccccc1NC1=C(Cl)C(=O)c2nc(C)ccc2C1=O | -27.9% (active)
35 | Nc1nc(N)c2c(n1)NC(c1ccc(Cl)cc1)CC(c1ccc(Nc3nc(NCCO)nc(N4CCOCC4)n3)cc1)=N2 (stereo not given) | 8.95% (active)
36 | CCc1ccc(SC2c3ccc(N(CC)CC)cc3Oc3nc(N)c(C#N)c(N)c32)cc1 (stereo not given) | -0.413% (active)
37 | CC(=O)Nc1cccc(Nc2nc(N[C@@H](C)c3ccccc3)c3ccccc3n2)c1 | -43.4% (active)
38 | COc1c(N2CC3CCCNC3C2)c(F)cc2c(=O)c(C(=O)N/N=C/c3ccc(N(C)C)cc3)cn(C3CC3)c12 (stereo not given) | -33.5% (active)
39 | Cn1ccnc1C(=O)/C=C/c1ccc(CNC(=O)c2ccc(S(F)(F)(F)(F)F)cc2)cc1 | 4.16% (active)
40 | C#CCn1cccc1CNc1ccc(OC)cc1 | -36.1% (active)
